Drawing on PubChem BioAssay (EPA / NIEHS), this text covers outcome and AC50 for 31 compounds.

Activity calls are given as the source filed them. Rule for the calls: active = hit-call score of the fitted dose curve at least 0.9, where 1 is the maximum; inconclusive = response in the unintended direction; inactive = score below 0.9.

This assay is described as follows: CPHEA_Stoker_NIS_Cytotoxicity: Cytotoxicity Assessment for CPHEA's Radioactive Iodide Uptake (RAIU) Assay for Sodium/Iodide Symporter (NIS) Inhibition, Stoker and Laws Labs (AID 2283897).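 For AC50: active means loss of ATP signal versus DMSO meaning cytotoxicity.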 The method, boiled down:
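Viability in hNIS-HEK293T-EPA cells is scored as a drop in luciferase-detected ATP following 2-hour room-temperature exposure (0.001–100uM; triplicate wells, three cell passages), with DMSO as negative control.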
`CC1(C(=O)Nc2ccc(O)c(Cl)c2Cl)CCCCC1`: the result was inactive.
Consider `COP(=O)(OC)OC(Br)C(Cl)(Cl)Br` (stereo unspecified), for which the outcome was inactive.
Turning to `Nc1c(Cl)cc([N+](=O)[O-])cc1Cl`, the outcome was inactive.
Consider `CON=C(C(=O)OC)c1ccccc1CON=C(C)c1cccc(C(F)(F)F)c1`, for which the result was inactive.
Regarding `CC[C@H](C)[C@H]1O[C@]2(C=C[C@@H]1C)C[C@@H]1C[C@@H](C/C=C(\C)[C@@H](O[C@H]3C[C@H](OC)[C@@H](O[C@H]4C[C@H](OC)[C@@H](NC)[C@H](C)O4)[C@H](C)O3)[C@@H](C)/C=C/C=C3\CO[C@@H]4[C@H](O)C(C)=C[C@@H](C(=O)O1)[C@]34O)O2`, the concentration at half-maximal activity (AC50) (commonly the concentration giving half of the maximal activity seen) was 23 µM (active).
`Cc1cc(C2CC2)nc(Nc2ccccc2)n1`: the outcome was inactive.
Same read-out and setting: then `C=C(C)[C@H]1Cc2c(ccc3c2O[C@@H]2COc4cc(OC)c(OC)cc4[C@@H]2C3=O)O1`, with “inactive”.
As to `O=[N+]([O-])c1cc(C(F)(F)F)c(Cl)c([N+](=O)[O-])c1Nc1ncc(C(F)(F)F)cc1Cl`, the AC50 was 19.6 µM (active).
With `CC(COc1ccc(Oc2ccccc2)cc1)Oc1ccccn1` (stereo unspecified), the outcome was inactive.
`CSC1=N[C@@](C)(c2ccccc2)C(=O)N1Nc1ccccc1`: the outcome was inactive.
For `CC(C)=CC1C(C(=O)OCN2C(=O)C3=C(CCCC3)C2=O)C1(C)C` (stereo unspecified), the concentration at half-maximal activity (AC50) is 35.4 µM (active).
Consider `CCCCOC(=O)[C@@H](C)Oc1ccc(Oc2ccc(C#N)cc2F)cc1`, for which the result was inactive.
For `CCCCN(CC)c1c([N+](=O)[O-])cc(C(F)(F)F)cc1[N+](=O)[O-]`, the result was inactive.
On to `C[Si](Cn1cncn1)(c1ccc(F)cc1)c1ccc(F)cc1`, for which the outcome was inactive.
`CC(C)N(C(=O)SCC(Cl)=C(Cl)Cl)C(C)C`: the half-maximal activity concentration (AC50) was 39.8 µM (active).
As to `CCC(=O)Nc1ccc(Cl)c(Cl)c1`, the outcome was inactive.
`CCOP(=S)(Oc1cnc(C(C)(C)C)nc1)OC(C)C` (stereo unspecified): the outcome was inactive.
As to `CCOP(=S)(OCC)OC(Cl)C(Cl)(Cl)Cl` (stereo unspecified), the outcome was inactive.
Take `C#CCC1=C(C)C(OC(=O)C2C(C=C(C)C)C2(C)C)CC1=O` (stereo unspecified): the result was inactive.
With `COc1cccc(C(=O)NN(C(=O)c2cc(C)cc(C)c2)C(C)(C)C)c1C`, the outcome was inactive.
For the compound `CSc1nc(NC(C)C)nc(NC(C)C)n1`, the result was inactive.
Turning to `CCCOCC(=Nc1ccc(Cl)cc1C(F)(F)F)n1ccnc1`, the concentration at half-maximal activity (AC50) is 38.1 µM (active).
Regarding `CCCCSP(=O)(SCCCC)SCCCC`, the outcome was inactive.
Regarding `FC(F)C(F)(F)OCC(Cn1cncn1)c1ccc(Cl)cc1Cl` (stereo unspecified), the outcome was inactive.
With `CCC(CC)Nc1c([N+](=O)[O-])cc(C)c(C)c1[N+](=O)[O-]`, the result was inactive.
As for `CCOP(=S)(OCC)Oc1ccc2c(C)c(Cl)c(=O)oc2c1`, the AC50 was 27.7 µM (active).
On to `CCOC(=O)COc1cc(-c2nn(C)c(OC(F)F)c2Cl)c(F)cc1Cl`, for which the outcome was inactive.
For the compound `CCOP(=S)(OCC)Oc1ccc([N+](=O)[O-])cc1`, the outcome was inactive.
Consider `CCCSP(=O)(OCC)Oc1ccc(Br)cc1Cl` (stereo unspecified), for which the outcome was inactive.
Turning to `N#CSCSC#N`, the AC50 was 41.4 µM (active).
In the case of `CCOP(=S)(OCC)SCCSCC`, the result was inactive.
